Results on 26 molecules are retold here after PubChem BioAssay (NCI).

The nature of test [1]: NCI Yeast Anticancer Drug Screen. Data for the rad50 strain (AID 155).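 Also: 0% = growth of vehicle-only cultures of the same strain.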 The note with it: S. cerevisiae rad50 strain growth inhibition; at 50.0 µM; hits give high values. In a few lines:
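Readout: growth inhibition relative to vehicle-treated cultures. Compound exposure was carried out in a genetically defined yeast strain deficient in DNA damage repair.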

Test [2] can be described thus: NCI Yeast Anticancer Drug Screen. Data for the sgs1 mgt1 strain (AID 161).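 Also: 0% = growth of cultures given vehicle only.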 The note with it: S. cerevisiae sgs1 mgt1 strain, at 50.0 µM, hits give high values. In a few lines:
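Mutant yeast exposed to compound; growth scored against vehicle-only wells.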

Test [3] can be described thus: NCI Yeast Anticancer Drug Screen. Data for the cln2 rad14 strain (AID 165).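 Also: 0% = growth equal to vehicle treated cultures.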 The note with it: S. cerevisiae cln2 rad14 strain, at 50.0 µM, hits give high values. In a few lines: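 Each compound was tested on cln2 rad14 yeast. Inhibition of growth was calculated against vehicle-exposed controls.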
The nature of test [4]: NCI Yeast Anticancer Drug Screen. Data for the bub3 strain (AID 167). The note with it: S. cerevisiae bub3 mutant strain, at 50.0 µM, hits give high values. The gist of the method: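 Readout: yeast growth inhibition, expressed relative to vehicle-only wells. The test organism is a mutant strain from a panel with lesions in DNA repair or checkpoint genes.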
Test [5] is described as follows: NCI Yeast Anticancer Drug Screen. Data for the mlh1 rad18 strain (AID 175). The note with it: S. cerevisiae mlh1 rad18 strain growth inhibition; at 50.0 µM; hits give high values. The gist of the method: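 Vehicle-treated cultures served as the reference for growth inhibition in a yeast strain carrying DNA damage repair alterations exposed to each compound.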
Test [6] in a line: NCI Yeast Anticancer Drug Screen. Data for the mec2-1 strain (AID 157). The note with it: S. cerevisiae mec2-1 strain, at 50.0 µM, hits give high values. The gist of the method:
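Vehicle-treated cultures served as reference for growth inhibition of compound-exposed mec2-1 yeast.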

About 79,000 compounds went through this panel and 15% of them were active in at least one assay; those are over-represented in the sample as a whole. Unmarked numbers belong to inactive results. The source made the active and inactive calls. Rule as the data show it: active = growth inhibition above about 70%; inactive = the rest.

With `Nc1ncnc2c1nc(N)n2C1OC(CO)C(O)C1O` (stereo not given), the growth inhibition was -2.6% in test [1]; 0.4% in test [2]; -23.4% in test [3]; 15.3% in test [4]; 0% in test [5].
On to `c1csc(-c2cc(-c3cc(-c4cccs4)[nH]n3)n[nH]2)c1`, for which the growth inhibition in test [1] is 9.4%; in test [2], 6.35%; in test [3], -2.7%; in test [4] it was -3.05%.
Take `S=c1[nH]ccn1-c1ccccc1Cl`: the growth inhibition in test [1] was -17.8%; in test [2] it was -17.6%; in test [3], -29.1%; in test [4], -10.4%; in test [5], -2.1%.
The like results for `COC(=O)CCCCC1=CCC2C(=O)C=C(O)C2C1` (stereo not given) were, in that order, -13.3%, -11.2%, -2.5%, -6.6% and -18.8%.
The like results for `FC(F)(F)c1ccc2c(c1)N(CCCN1CCN(C3CC3)CC1)c1ccccc1S2` were, in that order, 99.3% (active), 99.7% (active), 99% (active), 99% (active) and 99.5% (active).
The corresponding values for `Sc1ccc(Nc2c3ccccc3nc3ccccc23)cc1` are 28.4%, 14.9%, 7.3%, 25.6% and 54.6%.
As for `CC(=O)NCc1cc(C)c(C)cc1C`, the growth inhibition was 12.5% in test [1]; 1.25% in test [2]; 9.15% in test [3]; 5.3% in test [4]; 8.5% in test [5].
The like results for `Cc1cc(C(O)(c2ccc(Nc3ccccc3)cc2)c2ccc(Nc3ccc(S(=O)(=O)O)cc3)cc2)ccc1N` (stereo not given) were, in that order, -44.5%, -9.6%, -16.1%, -36.6% and -34.6%.
For the molecule `COc1ccc(NC(=O)CCl)cc1`, the growth inhibition in test [1] is 29.7%; in test [2], 24.4%; in test [3], 17.9%; in test [4], 36.7%.
Consider `C=CCNc1ccccc1`, for which the growth inhibition is 31.2% in test [1]; 7.55% in test [2]; -36.6% in test [3]; 17.6% in test [4]; 13.7% in test [5].
For the molecule `COCCCC/C(=N\OCCN)c1ccc(C(F)(F)F)cc1`, the growth inhibition in test [1] was 26.5%; in test [2], 12.6%; in test [3] it was -3.9%; in test [4] it was -0.35%; in test [5] it was 25.3%.
The like results for `c1ccc(/C(=N\N=C(/c2ccccc2)c2cccs2)c2cccs2)cc1` were, in that order, 18.3%, 25.7%, -2.8%, 23.6% and 10.6%.
The corresponding values for `CCC(C#N)(CC)c1ccccc1` are 16%, 11.1%, 12.7%, -3.2% and 36.3%.
With `COc1cc2c3c(n(C)c(=O)c2cc1OC)-c1cc2c(cc1C3=O)OCO2`, the growth inhibition in test [1] is 8.35%; in test [2] it was -1.5%; in test [3], 53.3%; in test [4], -3.6%; in test [5], -16.1%.
The corresponding values for `O=C(O)c1ccc(S(=O)(=O)O)cc1` are 8.55%, 0.45%, -12.4%, 18.5% and 12.5%.
The corresponding values for `CC(C)COC(=O)COC(=O)OCCOCCOC(=O)OCC(=O)OCC(C)C` are 36.5%, 17.4%, -26.9%, 26.1% and 8.6%.
The like results for `CCCCCCCCCCC1CO1` (stereo not given) were, in that order, 4.95%, -7%, -23.1%, -13.9% and -8.05%.
Consider `O=C(Nc1cccc(NC(=O)Nc2cc(C(F)(F)F)ccc2Cl)c1)Nc1cc(C(F)(F)F)ccc1Cl`, for which the growth inhibition in test [6] is -15.8%; in test [2] it was 9.55%; in test [3] it was 19.4%; in test [4], 14.9%.
In the case of `CCOC(=O)CNN`, the growth inhibition in test [1] is -7.2%; in test [2], -12.2%; in test [3] it was 9.75%; in test [4] it was -14.8%; in test [5], -30.1%.
The like results for `CCCOC(=O)C(O)c1ccccc1` (stereo not given) were, in that order, 16.2%, -5.5%, -24.1%, -13.2% and 14.8%.
Turning to `O=C(NC1CCCCC1)OCc1c(COC(=O)NC2CCCCC2)c(-c2ccc(Cl)c(Cl)c2)n2c1CCC2`, the growth inhibition in test [1] is 16%; in test [2] it was 27.4%; in test [3], 43.3%; in test [4] it was -5.3%; in test [5] it was 6.9%.
The like results for `O=c1cc(-c2ccccc2)[nH]c(=S)[nH]1` were, in that order, -13.4%, 8.65%, -24.8%, 9.1% and -9.55%.
The like results for `CC(=Nc1ccccc1)C1=C(O)C(Cc2cccc(F)c2)NC1=O` (stereo not given) were, in that order, 5.3%, 13.6%, 2.3%, -2.5% and -22%.
Consider `CCCCOC(OCCCC)c1ccccc1`, for which the growth inhibition in test [1] was -26.5%; in test [6], -9.5%; in test [2] it was 20.7%; in test [5], 12.2%.
In the case of `COc1ccc(Oc2c(I)cc(CC(NC(C)=O)C(=O)O)cc2I)cc1` (stereo not given), the growth inhibition in test [1] was 43.1%; in test [2] it was 38.7%; in test [4], 37.4%; in test [5], 49.7%.
In the case of `C#Cc1cccc(NC(=O)c2ccc(Cl)cc2Cl)c1`, the growth inhibition was 9.95% in test [1]; 26.6% in test [2]; 24.2% in test [3]; 25% in test [4]; 15.7% in test [5].
